Measurements: ChEMBL document CHEMBL3988442, “University of Dundee, Small-Polar-MMV Screening Library” (2021)
Among all 48,000 compounds or so, about 13,000 (27%) showed an effect of 50% or more. This is one part of the list.

Test system: Wolbachia pipientis
Assay: Anti-Wolbachia Cell-Based Screen
Assay type: functional
Set-up: scale not given: in the data most compounds retested in dose-response had high values
Conditions: 5 µM

Structure (SMILES) | Percent Effect
COCCC(=O)N1CCN(CC2CC2)c2nc(C)ccc2C1.O=C(O)C(F)(F)F | -15.14%
OCCCN1CCCC1c1cccc(Br)c1 (stereo not drawn) | -6.004%
Cc1cc(C)n(CCCn2cncc2-c2ccc3c(c2)CC(C)N3C)n1.Cl (stereo not drawn) | 95.59%
Cc1cnn(Cc2cc(F)ccc2F)c1NC(=O)NC1CC1 | -2.224%
COC[C@@]12CC[C@@H](N3CCOCC3)C[C@H]1CCN(c1ncccc1C)C2 | -3.262%
Cc1cccc2c(CCNC(=O)[C@H](N)c3ccccc3)c[nH]c12 | -3.898%
CCc1oc(C(=O)NCCc2nc(C(=O)O)cs2)cc1CN1CCCC1 | 10.42%
O=C(NCCCO)c1cnc(-c2ccccc2)nc1O | -7.002%
CC(C)NC(=O)N1CCC2(CC1)Cc1ccccc1CN(C)C2=O | 105%
CCn1nc(C)cc1C(=O)NCc1nc(C)no1 | 111.2%
CN(C)Cc1nnc(C2CCN(c3ncccc3Cl)CC2)n1C1CC1 | -16.88%
O=C1N(CCCc2ccccc2)CCCC1(O)CNCc1ccccc1 (stereo not drawn) | -2.179%
Cc1nn(C)c(C)c1C1COCCN1C(=O)CSC(C)(C)C (stereo not drawn) | -11.83%
CCOc1ncccc1NC(=O)NCC(O)c1ccccc1OC (stereo not drawn) | -2.656%
Cc1ncccc1CNCC1CCN(CC(O)c2ccccc2)CC1 (stereo not drawn) | 6.479%
Cc1c(C2CC2)n[nH]c1NC(=O)C1CCCN(C(=O)NCC(C)C)C1 (stereo not drawn) | 117.7%
Cc1noc(C)c1CN1CCC2(CC1)CC(Oc1cccnc1)C2.O=C(O)C(F)(F)F.O=C(O)C(F)(F)F | 7.225%
CC(C)C[C@@H]1N[C@H](C(=O)NCC2CC2)Cc2c[nH]c3cccc1c23 | 1.644%
Cc1occc1CN(C)Cc1nc2c(cnn2C)c(=O)[nH]1 | 0.5275%

Structure (SMILES) | Percent Effect
CC(C)c1nc(CN2CCCN(c3nccs3)CC2)no1 | 89.07%
CC(Cn1ccnc1)NCc1nncn1C1CCCCC1 (stereo not drawn) | -17.23%
O=C(N[C@@H]1CCN(C(=O)c2cc[nH]c2)C[C@H]1O)c1ccccn1 | 16.73%
CS(=O)(=O)N1CC[C@H]2OCC[C@@]2(C(=O)NCCc2ccccn2)C1.O=C(O)C(F)(F)F | 88.95%
c1cnnc(N2CCCC2CNCc2ccsc2)c1 (stereo not drawn) | -3.279%
c1csc(-c2noc(CCCN3CCCC3Cn3cccn3)n2)c1 (stereo not drawn) | -9.384%
CC(NC(=O)NC1CCN(Cc2ccccn2)CC1)c1nncn1C (stereo not drawn) | 0.2394%
CCC(C)NC(=O)c1coc(COc2cccc(F)c2)n1 (stereo not drawn) | -23.89%
O=C(Nc1cc(C2CCOCC2)[nH]n1)c1ccc(Cl)cn1 | -26.34%
CNC(=O)Cc1cc2nccc(-c3c(OC)cccc3OC)n2n1 | 105.1%
COc1c(C2CCCN2C(=O)c2scnc2C)c(C)nn1C (stereo not drawn) | 97.95%
CSCC(C)(O)CNC(=O)c1cccc(Cl)c1Cl (stereo not drawn) | -18.01%
Cn1ccnc1C(=O)N1C[C@@H]2CCN(c3cnccn3)C[C@@H]2C1.O=C(O)C(F)(F)F | -15.62%
COc1cnc(N2C[C@@H](CN3CCOCC3)[C@@H](CO)C2)nc1 | -6.772%
O=C(O)c1cccc(CN2CCCC(Cc3ccn[nH]3)C2)c1 (stereo not drawn) | 127.8%
COc1cc(CN(Cc2ccccn2)CC(C)C)cc2c1OCO2 | -37.75%
CCc1cc(N2CCC(NCCc3ccccc3F)CC2)nc(C)n1 | 82.1%
N[C@H]1CN(S(=O)(=O)N2CCCCCC2)C[C@@H]1c1ccccc1 | 3.796%
CCc1nc(C)c([C@H]2CN(C)C[C@@H]2C(=O)Nc2ccc(OC)cc2)[nH]1 | 7.798%
